D2 antag – antagonists of human D2 dopamine receptor; P14416; inhibition, % at 10 µM; AID 485344; HEK293 TREx D2 cells, calcium flux, dopamine EC80; 340,000 compounds, 2% hits; in the data active = inhibition above about 30%; inactive = below that, where a call was filed
Target sequence (P14416 whole entry, looked up): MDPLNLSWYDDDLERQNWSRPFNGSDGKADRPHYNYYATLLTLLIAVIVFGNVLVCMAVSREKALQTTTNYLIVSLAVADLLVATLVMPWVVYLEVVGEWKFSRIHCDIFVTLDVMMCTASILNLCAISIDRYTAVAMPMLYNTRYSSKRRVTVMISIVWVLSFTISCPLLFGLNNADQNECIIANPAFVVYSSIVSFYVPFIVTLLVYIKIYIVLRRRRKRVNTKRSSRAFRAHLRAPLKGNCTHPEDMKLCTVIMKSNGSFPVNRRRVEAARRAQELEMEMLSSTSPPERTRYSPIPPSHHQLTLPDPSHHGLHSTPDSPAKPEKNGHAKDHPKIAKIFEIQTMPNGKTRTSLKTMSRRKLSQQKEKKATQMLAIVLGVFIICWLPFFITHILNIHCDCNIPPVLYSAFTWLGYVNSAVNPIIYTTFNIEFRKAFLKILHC
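Calcium flux kinetic readout in an inducible HEK293 TREx D2 line plated overnight at 30 C. After 180 s compound exposure, an EC80 dopamine challenge follows with another 180 s kinetic read to detect antagonism.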
D2 ag-1 – D2 dopamine receptor (human) agonism. 340,000 compounds, 0.53% hits. P14416. HEK293 T-REx D2 cells, calcium flux agonist mode. AID 485358. activation, % at 2 µM;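 active = activation over 3 SD above normal in the single-dose calcium agonist read, cut at about 30% in these data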
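Agonism is scored from calcium flux in a force-coupled, inducible HEK293 cell line expressing D2, read kinetically for 180 s after compound addition against dopamine controls.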
D2 PAM-1 – potentiates the human D2 dopamine receptor allosterically; P14416; DiscoveRx D2 beta-arrestin cells, luminescence, 90 min; 100% = 57 uM dopamine signal; potentiation, % (test concentration not listed); 360,000 compounds, 0.23% hits; in the data active = potentiation above about 50%; inconclusive = mostly about 30% to 49%
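PathHunter beta-arrestin assay in DiscoveRx D2 cells. Compounds were added with an EC20 of dopamine (50 nM final) for 90 min at 37 deg C. Luminescence was read 1 h after detection reagent, with 57 uM dopamine as the EC100 control.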
D2 PAM-2 – D2 dopamine receptor (human) potentiation; P14416; HEK293 T-REx D2, calcium flux, EC20 dopamine potentiation; potentiation, % at 10 µM; 340,000 compounds, 0.34% hits; AID 485347;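 active = potentiation over 3 SD above the plate norm, cut at about 30% in these data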
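Calcium flux readout, no-wash dye, 1 read/s. Inducible HEK293 Trex D2 line, overnight 30 C. Compound alone 180 s (agonist flags), then EC20 dopamine, another 180 s to score potentiation.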
D2 ag-2 – agonists of human D2 dopamine receptor (beta-arrestin). DiscoveRx PathHunter D2 beta-arrestin, luminescence, 90 min; 100% = 57 uM dopamine signal. activation, % (no concentration beside the values). 360,000 compounds, 0.084% hits. AID 624465; in the data active = activation above about 40%; inconclusive = between about 15% and that limit
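DiscoveRx PathHunter D2 beta-arrestin cells (2,100/well) attached overnight, then compound-stimulated 90 min at 37 C in HBSS/10 mM HEPES/0.1% Tween-20 buffer; beta-galactosidase complementation read by luminescence after 1 h at ambient temperature. Dopamine 57 uM final (EC100) as control.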
D3 arrestin ag – D3 receptor agonism confirmed, beta-arrestin readout; AID 720506; shares compounds with D2 ag-1; 2,300 compounds, 4% hits; Potency, µM (series often up to 76.9 µM), most hits filed as activators; DiscoveRx D3 beta-arrestin cells, luminescence, 90 min; also: nearly all actives have a fitted effect of over 70% in size
D2 ag-3 – counter-screen for D3 agonists: human D2 dopamine receptor agonism; DiscoveRx PathHunter D2 beta-arrestin, luminescence, 90 min; response scale: percent relative to full dopamine signal; AID 720507; shares compounds with D2 ag-1; Potency, µM (doses to about 76.9 µM), most hits filed as activators; 2,300 compounds, 5.9% hits; also: nearly all actives have a fitted effect of over 70% in size
Each line names hits and unclear results; the compound was inactive in the other large screens (follow-up assays come after a bar, where shown). A selection: hits, their analogues and other compounds. The true share with any hit is near 2.4%. Unless noted, calls follow the shape of the dose curve; as a rule, active = well fitted activation curve with a large enough effect; inconclusive = small, poorly fitted or top-dose-only effect; inactive = flat fitted curve, though single readings scatter.

c1ccc(N2CCN(CCc3nnc4n3CCCCC4)CC2)cc1	D2 ag-1 32.2 | D3 arrestin ag inactive | D2 ag-3 inactive
OC(COCc1ccccc1)CN1CCN(c2ccccc2F)CC1 (stereo not given)	D2 antag 111.1, D2 ag-1 64.4 | D3 arrestin ag inconclusive | D2 ag-3 inconclusive
COC(=O)C1CCN(Cc2nnc(-c3ccccc3)o2)CC1	D2 antag 66, D2 ag-1 45, D2 ag-2 inconclusive | D3 arrestin ag 4µM | D2 ag-3 inactive
Cc1ccc(Nc2nc(N)nc(CN3CCN(C(=O)c4ccco4)CC3)n2)cc1Cl	D2 antag 38.5, D2 ag-1 66.7, D2 ag-2 inconclusive | D3 arrestin ag inactive | D2 ag-3 inconclusive
COc1ccccc1Nc1nc(N)nc(CN2CCN(c3ccccc3)CC2)n1	D2 antag 44, D2 ag-1 52 | D3 arrestin ag inactive | D2 ag-3 inactive
Cc1nn(S(=O)(=O)c2cccc([N+](=O)[O-])c2)c(C)c1S(=O)(=O)N1CCOCC1	none
CCOc1ccc(NC(=O)CCN2CCN(C)CC2)cc1	none
COc1ccc(CCNC(=O)c2ccc3c(c2)CCN3S(=O)(=O)c2ccc(C)cc2)cc1OC	none (no result: D2 antag, D2 PAM-1, D2 ag-2)
COc1cccc(NS(=O)(=O)c2cc(-c3cnc(C4CC4)o3)ccc2C)c1	none (no result: D2 antag, D2 ag-1, D2 PAM-1, D2 ag-2)
CCCCN(CC)CCCNC(=O)CC1Nc2ccccc2NC1=O (stereo not given)	D2 antag 40, D2 ag-1 75 | D3 arrestin ag inactive | D2 ag-3 inactive
O=C(c1ccc(-c2ccccc2)cc1)N1CCN(Cc2ccccn2)CC1	none (no result: D2 antag, D2 ag-1, D2 PAM-2)
COc1ccc(-c2c(C#Cc3ccsc3)c3cc(-c4ccc(OC)c(F)c4)ccc3n2C)cc1	none | D3 arrestin ag inactive | D2 ag-3 inactive
O=C(NCCCN1CCN(c2ccccc2F)CC1)C1CCC(=O)N1C1CCCC1 (stereo not given)	D2 antag 66.4, D2 ag-1 72.2 | D3 arrestin ag inactive | D2 ag-3 inconclusive
C=CCNCCCCOc1ccc(OCc2ccccc2)cc1	none
O=C(Cc1cccs1)Nc1c(C(=O)Nc2ccc(F)cc2)oc2ccccc12	none (no result: D2 antag, D2 PAM-1, D2 ag-2)
CN1CCN(/C=N/c2sc3c(c2C#N)CCCCC3)CC1	none
Cn1c(CCN2CCN(c3ccccn3)CC2)nc2cc(NC(=O)COc3ccc([N+](=O)[O-])cc3)ccc21	D2 antag 31, D2 ag-1 82 | D3 arrestin ag inactive | D2 ag-3 inactive
COc1ccc(C2(C)NC(=O)N(CC(=O)Nc3cccnc3Cl)C2=O)cc1 (stereo not given)	none
COc1ccc(OC)c(NC(=O)CCN2CCN(C/C=C/c3ccccc3)CC2)c1	D2 ag-1 48.8 | D3 arrestin ag inactive | D2 ag-3 inactive
Cc1ccc(NC(=O)Cn2c(=O)n(CCC(=O)N3CCc4ccccc4C3)c(=O)c3ccccc32)cc1	none (no result: D2 antag, D2 PAM-1, D2 ag-2)
Cc1cccc[n+]1CC(=O)Nc1ccc([N+](=O)[O-])cc1	none
COc1ccc(CN2CCN(C(c3ccc(F)cc3)c3ccc(F)cc3)CC2)c(OC)c1OC	none (no result: D2 antag, D2 ag-1, D2 PAM-2)
Cc1n[nH]c(C)c1S(=O)(=O)N1CCC(C(=O)N2CCn3c2nc2ccccc23)CC1	D2 antag 39.3, D2 ag-1 47.8 | D3 arrestin ag inactive | D2 ag-3 inactive
FC(F)(F)c1cc(-c2ccccc2)nc(NC2CCCC2)n1	D2 ag-1 58.4 | D3 arrestin ag inactive | D2 ag-3 inactive
O=C(CCN1CCN(c2ccccc2F)CC1)Nc1ccc2c(c1)OCO2	D2 antag 86.4, D2 ag-1 80.2, D2 ag-2 inconclusive | D3 arrestin ag inconclusive | D2 ag-3 inconclusive
CSc1nc2ccccc2c(=O)n1C1CCOC(C)(C)C1 (stereo not given)	D2 ag-2 inconclusive | D3 arrestin ag inactive | D2 ag-3 inactive
CC(C)c1ccc(-c2noc(SCC(=O)N3CCCCC3)n2)cc1	none (no result: D2 antag, D2 PAM-1, D2 ag-2)

From PubChem BioAssay
